Compounds with a hit are over-represented: about 2.1% of the library has one in this group of screens.
aSyn yeast inh: alpha-synuclein toxicity inhibition in yeast; Potency, µM (top dose mostly 46.1 µM), without a hit: top-dose growth rescue (activation), most hits filed as activators; AID 652106; 370,000 compounds, 0.14% hits; Yeast expressing alpha-synuclein, growth rescue, BacTiter-Glo, 24 h; further: % of control where 0% means no effect; nearly all actives have a fitted effect of over 65% in size
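Screening used galactose-induced yeast with toxic alpha-synuclein levels, exposed to compound for 24 hr at 30 deg C. Cell growth, read with BacTiter-Glo luminescence, gave the measured signal.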
TDP-43 yeast inh: rescues yeast growth from TDP-43 toxicity; Potency, µM (highest dose often 46.1 µM), inactives show at the top dose growth rescue (activation), usual class: activators; TDP-43 expressing yeast growth rescue, BacTiter-Glo, 24 h; 410,000 compounds, 1.8% hits; further: % of control where 0% means no effect; nearly all actives have a fitted effect of over 50% in size
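In this qHTS, compounds that restore growth of yeast expressing TDP-43 appear as activators. Cells (OD600=0.02, galactose medium, raffinose-pregrown) are incubated with compound 24 hr at 30 deg C and growth is quantified by BacTiter-Glo.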
FUS suppressor: rescues growth of FUS-expressing yeast; Potency, µM (highest dose often 76.6 µM), usual class: activators; 390,000 compounds, 0.24% hits; S. cerevisiae FUS-expressing, growth rescue, OD600, 24 h; AID 1347120;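 further: plate controls were DMSO vehicle for no effect and reference control for full effect; nearly all actives have a fitted effect of over 55% in size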
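Toxicity suppression screen in FUS-yeast. Cells induced with 2% galactose, starting OD 0.005, treated 24hr at 30C with compounds at multiple final concentrations; growth by OD600.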
Abeta yeast res: compounds reversing amyloid beta toxicity in yeast; yeast expressing A-beta42, growth rescue, OD600, 48 h; response scale: 0% DMSO, 100% iron-clioquinol control; Potency, µM (top dose mostly 46.1 µM), usual class: activators; 410,000 compounds, 0.063% hits; further: nearly all actives have a fitted effect of over 55% in size
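Yeast A-beta toxicity model in growth medium with pinned compounds, 48 h at 30 C; growth read as absorbance at 600 nm. Normalized to FeCl3/clioquinol equimolar mix (positive) and DMSO (negative).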
Numbers without * were called inactive; i = inactive; ? = inconclusive; · = no result given; ! = a repeat was not active; [ ] = dose if it differs, or a comment. The call rests on the fitted dose curve; in most records, active means well fitted curve in the direction sought with a large enough effect; inconclusive means small, poorly fitted or top-dose-only effect, or another doubt; inactive means no such curve, though single readings can be large; an effect the other way counts as inactive or inconclusive. Potency means the concentration at half of the fitted maximal effect.

SMILES	aSyn yeast inh	TDP-43 yeast inh	FUS suppressor	Abeta yeast res
Cc1sc2ncnc(N3CCN(S(=O)(=O)c4ccccc4)CC3)c2c1C	-3.2%	17.8µM*	·	i
O=C(O)c1cc2cc(Oc3ccccc3)ccc2[nH]1	-5.1%	17.8µM*	i	i
Cc1cc2cc(C(c3nnnn3Cc3ccco3)N3CCc4ccccc43)c(=O)[nH]c2cc1C (stereo unspecified)	0.1%	-0.2%	?	i
c1ccc2sc(NCC3CCCO3)nc2c1 (stereo unspecified)	-2.6%	3.5%[0.397 µM]	i	i
Cc1onc(-c2ccc(Cl)cc2)c1-c1ccn(S(=O)(=O)c2ccccc2Cl)n1	·	·	i	·
O=C(c1ccc(F)cc1Cl)N1CCCC(c2nc(-c3cccs3)no2)C1 (stereo unspecified)	·	·	i	·
Cc1ccc(-c2onc(C)c2C)cc1S(=O)(=O)Nc1cccc(Cl)c1C	·	22.2%	i	i
COc1cc([N+](=O)[O-])cc(/C=N/NC(=O)C(C)Nc2ccccc2C)c1O (stereo unspecified)	2.0%	20µM*	·	i
CC(=O)Oc1ccc2cc(-c3nc4c(s3)CCc3ccccc3-4)c(=O)oc2c1	4.4%	·	·	·
Cc1ccc(C(=O)O/N=C(\N)c2ccc(Br)cc2)cc1	-23.9%	3.98µM*	·	i
Cc1ccccc1CN1CCCCC(NC(=O)C2CCCC2)C1=O (stereo unspecified)	·	·	i	·
C#CCOCCOCCOCCNc1nc(N2CCN(C(=O)CCCCCCCCCCNC(=O)[C@@H](CCC(=O)O)n3cc(CCCCCN)nn3)CC2)nc(N2CCN(C(=O)CCCCCCCCCCNC(=O)[C@H]([C@@H](C)CC)n3cc(CCCCCN)nn3)CC2)n1	-32.8%	1.7%	?	i
O=C(Cn1c(-c2cncs2)nc2ccccc21)NC1CCCCC1	·	·	i	·
Cc1occc1C(=O)n1nnc2ccccc21	11.0%	15.8µM*	i	i
Cc1onc(C(=O)N2CCN(c3ccccc3)CC2)c1[N+](=O)[O-]	-3.1%	?	i	i
O=S(=O)(NCCc1csc2nc(-c3ccccc3)nn12)c1cccs1	·	?	i	i
COc1ccc(Cl)cc1NC(=O)CC(C)c1ccccc1 (stereo unspecified)	-9.5%	12.6µM*	?	?
OC(c1ccc(F)c(F)c1)c1nc(-c2cccc(F)c2)cs1 (stereo unspecified)	19.6%	22.4µM*	i	i
Cn1cnc2c1c(=O)n(Cc1ccccc1)c(=O)n2C	-1.6%	16.2%	i	i
Cc1cc(Nc2cccc(Cl)c2)nc2ccc(NC(=O)c3cccc(N(C)C)c3)cc12	·	15.8µM*	?	i
Cc1ccc(S(=O)(=O)N2CN(Cc3ccco3)c3nc4ccccc4nc32)cc1	8.7%	-22.4%	i	i
O=c1c2cc3cccnc3nc2ncn1Cc1cccs1	·	·	i	·
Cn1cc(C(C[N+](=O)[O-])c2ccccc2)c2ccccc21 (stereo unspecified)	12.5%	12.6µM*	i	i
COc1ccccc1OC(C)C(=O)N1CCC(c2nc3ccccc3s2)CC1 (stereo unspecified)	·	14.1µM*	i	i
O=[N+]([O-])CC(c1ccc(F)cc1)c1c[nH]c2ccccc12 (stereo unspecified)	?	17.8µM*	i	?
SMILES	aSyn yeast inh	TDP-43 yeast inh	FUS suppressor	Abeta yeast res
O=S(=O)(NCCSCc1c(Cl)cccc1Cl)c1ccc2c(c1)OCCO2	6.4%	35.5µM*	i	i
CC(C)CC(O)(CC(C)C)c1cn(C(=O)N(c2ccccc2)c2ccccc2)nn1	·	·	i	·
c1nc(NCC2CCOC2)c2cc(-c3ccc4c(c3)OCO4)ccc2n1 (stereo unspecified)	·	·	i	·
CCOC(=O)[C@@H](CCc1ccccc1)N[C@@H](C)C(=O)N1CCC[C@H]1C(=O)O	·	·	i	·
CCN(CC)c1ccc2c(C)c(Cl)c(=O)oc2c1	-5.4%	-10.8%[9.22 µM]	i	i
COc1ccc(N2CCN(CCCNC(=O)CCc3ccc(F)cc3)CC2)cc1	·	·	i	·
CCCCN=C1NN=C(c2ccc(C)c(C)c2)CS1	-3.2%	14.1µM*	i	i
Cc1ccc(C(=O)c2cn(Cc3ccccc3C)c3nc(C)ccc3c2=O)cc1	·	?	25.1µM*	i
CCOc1ccc(Nc2c(S(=O)(=O)c3ccc(Cl)cc3)cnc3ccc(OC)cc23)cc1	·	0.0%	i	i
Cc1cc(OCc2cc(C(=O)N(C)C3CCOC3)no2)cc(C)c1Cl (stereo unspecified)	11.3%	12.6µM*	i	i
O=C1CCCN1CCCN=c1c([N+](=O)[O-])nn(-c2ccc(Cl)cc2)n1O	-1.1%	14.1µM*	?	i
CN(C)c1ccc(C=Nc2cnc3ccccc3c2)cc1	-2.3%	·	·	·
O=C(OCc1nnc(-c2ccc(Cl)cc2)o1)c1ccc(O)cc1	6.6%	-15.3%	i	i
Cc1cccc(Nc2ncnc3onc(-c4cccc(Cl)c4)c23)c1	-1.7%	18.9%	i	i
COc1ccc(Cl)cc1NC(=O)Cn1cc(C(=O)c2ccc(C)cc2)c(=O)c2ccc(C)nc21	·	0.3%	i	i
COc1cccc(N2CCN(CC(=O)NCc3cccc(OC)c3OC)CC2)c1	·	·	i	·
COc1ccc(CN(C)C(=O)CCl)cc1	-1.1%	18.2%	i	i
COc1ccc(-c2cc(C#N)nc(Oc3ccc(Cl)cc3)n2)cc1	3.9%	0.0%	·	i
COc1ccc(-n2nc([N+](=O)[O-])c(=NCCC3=CCCCC3)n2O)cc1	8.5%	20µM*	i	i
COC(=O)Oc1c(Br)c(=O)oc2ccccc12	11.6%	3.55µM*	i	i
CCCCCSc1nc2c(c(=O)[nH]c(=O)n2C)n1C	0.1%	2.6%	i	i
O=C(CSc1cccc[n+]1[O-])CSc1cccc[n+]1[O-]	?	3.55µM*	i	?
Cn1c(C(=O)O)cc2cc(Oc3ccccc3)ccc21	-19.0%	22.4µM*	i	i
COc1cccc(OCC(=O)NC2CC(=O)N(c3cccc(OC)c3)C2)c1 (stereo unspecified)	·	9.5%	i	i
O=S(=O)(Nc1nc(SCc2ccc(Cl)cc2)n[nH]1)c1ccc(F)cc1	0.1%	20µM*	i	?
SMILES	aSyn yeast inh	TDP-43 yeast inh	FUS suppressor	Abeta yeast res
O=C(Nc1ccccc1)N1CCCN(c2ccc(C(F)(F)F)cc2[N+](=O)[O-])CC1	13.7%	17.8µM*	i	i
CC(OC(=O)/C=C/c1ccccc1)C(=O)Nc1ccc2c(c1)OCCO2 (stereo unspecified)	6.4%	12.2%	i	i
Cc1ccc(C)c(S(=O)(=O)N2C(=S)NC(=O)C2CC(C)C)c1 (stereo unspecified)	?	25.1µM*	i	i
O=C(/C=C/c1cn(-c2ccccc2)nc1-c1cccnc1)c1ccco1	5.2%	12.6µM*	i	i
COCCn1c(SCc2cccc([N+](=O)[O-])c2)nc2ccccc2c1=O	2.2%	17.8µM*	i	i
O=C(OCC#CCSc1nnc(-c2cccc(F)c2)o1)c1ccc(F)cc1	·	·	i	·
CCc1nnc(SC(CC)C(=O)Nc2cc(C)ccc2C)c2cc3occc3n12 (stereo unspecified)	·	13.3%	i	i
CNCCN(C)c1nc(-c2cccs2)nc2ccccc12	-4.5%	·	·	·
Cc1nc(SCC(=O)N(C)Cc2ccco2)c2c(C)c(C)sc2n1	4.1%	22.4µM*	i	i
